Compound activity from PubChem BioAssay.
ELG1 DNA repair: blocks ELG1-dependent DNA repair in HEK293T cells; HEK293T ELG1-luciferase reporter, luminescence, 16 h; DNA damage induced by 5-fluorouridine; Potency, µM (titrated, usually from 46.1 µM), without a hit: at the highest dose activity change, negative = inhibition, usual class: inhibitors; 330,000 compounds, 2.3% hits; AID 504467; further: nearly all actives have a fitted effect of over 55% in size
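Step one: seed 2,000 cells per well. Step two: pin-transfer compound or DMSO alongside 5-fluorouridine. Step three: incubate 16 hr, 37 °C, 5% CO2. Step four: add ONE-Glo, wait 30 min, read luminescence.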
DT40 TDP1 CPT: growth inhibition of DT40 Tdp1-/-;hTDP1 cells with camptothecin (screen for TDP1 inhibitors); chicken DT40 Tdp1-/-;hTDP1 cells + 20 nM CPT, ATP luminescence, 48 h; Potency, µM (series often up to 46.2 µM), for inactives: top-dose activity change, negative = growth inhibition, most hits filed as inhibitors; 420,000 compounds, 12% hits; further: nearly all actives have a fitted effect of over 55% in size
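Chicken DT40 Tdp1-/- cells stably complemented with human TDP1 were seeded at 400 cells/well in medium containing 20 nM camptothecin, exposed to pin-transferred compounds, and grown at 37 °C for at least 48 hr. Viability was read as ATP luminescence.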
TDP1 cell noCPT: qHTS for Inhibitors of human tyrosyl-DNA phosphodiesterase 1 (TDP1): qHTS in cells in absence of CPT; 420,000 compounds, 15% hits; Potency, µM (titrated, usually from 46.2 µM), inactives show at the top dose activity change, negative = growth inhibition, most hits filed as inhibitors; DT40 Tdp1-/- hTDP1 cells, no CPT, ATP luminescence, 48 h; further: nearly all actives have a fitted effect of over 55% in size
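Growth kinetics read by CellTiter-Glo luminescence after ≥48 hr at 37 °C. Cells: DT40 Tdp1-/- stably carrying human TDP1, 400 per well, compound exposure in the absence of CPT (DMSO vehicle).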
RORgamma inh: ROR gamma (mouse) transcription inhibition; P51450; Drosophila S2 Gal4-RORgamma UAS-luciferase reporter, 20 h; Potency, µM (highest dose often 53.6 µM), inactives show top-dose activity change, negative = inhibition, hits mostly inhibitors; 310,000 compounds, 5.4% hits; AID 2551; further: nearly all actives have a fitted effect of over 60% in size
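Drosophila Schneider cells stably carrying a metallothionein-driven Gal4 DBD–ROR gamma fusion and a UAS-Photinus luciferase reporter were exposed to compound for 1 hr, then induced with copper sulfate (700 uM final) for 20 hr at ambient temperature before luminescence reading.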
12-LOX inh: inhibitors of human 12S-lipoxygenase ALOX12; purified 12hLO, xylenol orange hydroperoxide absorbance; Potency, µM (series often up to 108 µM), for the others: top-dose activity change, negative = inhibition, most hits filed as inhibitors; 580,000 compounds, 1.1% hits; AID 1671190
Target sequence (P18054 whole entry, looked up): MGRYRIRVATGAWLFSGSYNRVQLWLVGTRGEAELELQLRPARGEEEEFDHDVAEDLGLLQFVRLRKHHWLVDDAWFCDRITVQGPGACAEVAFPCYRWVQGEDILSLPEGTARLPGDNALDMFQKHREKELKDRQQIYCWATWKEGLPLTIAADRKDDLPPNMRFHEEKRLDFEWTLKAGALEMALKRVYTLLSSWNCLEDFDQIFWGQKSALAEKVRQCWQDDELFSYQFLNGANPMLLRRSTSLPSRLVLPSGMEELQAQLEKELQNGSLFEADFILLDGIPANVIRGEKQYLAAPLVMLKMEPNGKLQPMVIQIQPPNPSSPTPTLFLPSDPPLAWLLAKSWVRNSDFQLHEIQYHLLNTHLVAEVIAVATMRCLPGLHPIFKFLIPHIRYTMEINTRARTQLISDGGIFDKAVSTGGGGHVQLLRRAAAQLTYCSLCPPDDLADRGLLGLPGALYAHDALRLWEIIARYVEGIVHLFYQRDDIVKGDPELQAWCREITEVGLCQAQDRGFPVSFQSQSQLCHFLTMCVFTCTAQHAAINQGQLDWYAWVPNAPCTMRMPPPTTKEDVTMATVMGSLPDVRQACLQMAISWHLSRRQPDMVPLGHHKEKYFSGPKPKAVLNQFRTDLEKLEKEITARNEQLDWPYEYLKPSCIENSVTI
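Purified human 12hLO (150 nM final) in 25 mM Hepes, 0.01% Triton X-100, pH 7.0 was preincubated 15 min at room temperature with compound. Then 40 uM arachidonic acid was added, 30 min. Hydroperoxide was read by Fe-XO absorbance ratio 573/405 nm.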
Gal4-VP16 FLuc: inhibits Gal4-VP16 luciferase reporter, ROR gamma counter-screen. AID 2546. 310,000 compounds, 3.5% hits. Drosophila S2 Gal4-VP16 UAS-luciferase, luminescence, 20 h. Potency, µM (top dose mostly 53.6 µM), inactives show at the highest dose activity, negative = inhibition, usual class: inhibitors;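 further: Gal4-VP16 expression switched on by copper sulfate through the metallothionein promoter; nearly all actives have a fitted effect of over 50% in size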
The depositor's hits bear a star; i = inactive; ? = inconclusive; / = no result given; [ ] = another dose, or the depositor's remark. Rows were chosen to be rich in hits. Some 15% of all compounds tested hit in one or more screens of this group. The call rests on the fitted dose curve; in most records, active means well fitted curve in the direction sought with a large enough effect; inconclusive means small, poorly fitted or top-dose-only effect, or another doubt; inactive means no such curve, though single readings can be large; an effect the other way counts as inactive or inconclusive. On the % scale 0 is the no-effect control and ±100 the full control effect; potency means the concentration at half of the fitted maximal effect.

SMILES	ELG1 DNA repair	DT40 TDP1 CPT	TDP1 cell noCPT	RORgamma inh	12-LOX inh	Gal4-VP16 FLuc
CC1CCN(C(=O)c2ccc3c(c2)N(Cc2ccccc2)C(=O)c2ccccc2S3(=O)=O)CC1	/	?	16µM*	/	-12%	/
COC(=O)[C@]12CCCCC=C1N(Cc1cccc3ccccc13)C(=O)[C@H](CC(=O)N1CCCCC1)C2	/	?	23µM*	/	0%	/
COc1cc(C(=O)NCCC(=O)NC(C)C)cc(OC)c1OC	7%	3%	3%	-9%	-3%	8%
Oc1ccc(N2CCN(Cc3c(-c4ccccc4)nc4ccccn34)CC2)cc1	-17%	?	15µM*	?	?	5%
CCC(CC)NC(=O)c1cccc(F)c1	/	/	/	/	35%	/
COc1ccc(N2CCN(C(=O)[C@H](C)N3C(=O)C4CC=CCC4C3=O)CC2)cc1 (some centres not stated)	-6%	-8%	-6%	/	8%	/
O=C(CC1(O)C(=O)N(CCc2ccccc2)c2ccc(Br)cc21)c1ccccc1 (configuration not stated)	/	?	?	/	-25%	/
O=C1CC(Sc2nnnn2-c2ccccc2)C(=O)N1c1cccc(Cl)c1 (configuration not stated)	3%	1.3µM*	3.7µM*	3.5µM*	115%	3.2µM*
O=C(Nc1nc(-c2cccnc2)cs1)C1CC(=O)N(c2ccccc2Cl)C1 (configuration not stated)	/	/	/	/	-16%	/
C=CCn1c(=NC(=O)c2cccc(N3C(=O)CCC3=O)c2)sc2cccc(OC)c21	?	23µM*	15µM*	18%	3%	4%
c1ccc(CNc2nc(NCCOc3ccccc3)c3sccc3n2)cc1	/	23µM*	16µM*	/	?	/
CCCN(CC1CCOC1)C(=O)c1ccc(F)c(Cl)c1 (configuration not stated)	/	/	/	/	12%	/
CCCOc1ccccc1/C=N/NC(=O)C1CC1	6%	-28%	12%	8.9µM*	-2%	-1%
COc1ccc(N2C(=O)CS(=O)(=O)C23C(=O)N(Cc2cccc(F)c2)c2ccccc23)cc1OC (configuration not stated)	/	-24%	?	/	-19%	/
Cn1cncc1-c1nnc([C@H]2CCN(Cc3ccc(Cl)cc3)C2)o1	/	/	/	/	56%[176 µM]	/
CN(C)C(=O)c1ccc(-c2nccc(-n3ccnc3)n2)cc1	/	?	-11%	16%	22µM*	1%
COc1ccc(NC(C)=O)cc1NC(=O)Cc1ccc(OC)c(OC)c1	/	/	/	/	-7%	/
CC(=Nc1cccc(C)c1)c1sc2ccccc2c1O	?	0%	-17%	-28%	17%	-23%
CC(C)(C)NC(=O)CCN(/N=C/c1ccccc1F)C1=NS(=O)(=O)c2ccccc21	?	?	21µM*	19%	1%	-2%
O=C(COc1ccccc1)Nc1nnc(-c2ccc3c(c2)CCCC3)o1	?	-24%	-18%	5.6µM*	4%	3.5µM*
CCOc1cccc2cc(C(=O)NC(C)c3ccccc3)c(=N)oc12 (configuration not stated)	13%	?	26µM*	-15%	-9%	-2%
Nc1nc2c(ncn2COC(CO)CO)c(=O)[nH]1	0%	1.3µM*	2.6µM*	-26%	2%[57.4 µM]	-6%
O=C1CSC(=S)N1/N=C/c1c(F)cccc1F	0%	?	-9%	-36%	28µM*	-11%
CCc1ccccc1NC(=O)c1ccc(F)c(S(=O)(=O)N2CCN(c3cccc(Cl)c3)CC2)c1	/	?	?	/	-6%	/
Cc1cccc(OCC2(CNCc3c(C)noc3C)C[C@@H](O)[C@@H](O)C2)n1 (some centres not stated)	/	/	/	/	32µM*	/
SMILES	ELG1 DNA repair	DT40 TDP1 CPT	TDP1 cell noCPT	RORgamma inh	12-LOX inh	Gal4-VP16 FLuc
CN(C)c1ccc(NC(=O)c2cnsn2)cc1	?	-5%	-30%	10µM*	-4%	10µM*
COc1c(C)cccc1C(=O)Nc1ccc(N2CCN(C(=O)c3ccccc3C)CC2)cc1	10µM*	16µM*	15µM*	?	i	?
CC/C(=N/NC(=O)c1ccccc1)c1ccc(OCCN2CCOCC2)cc1	?	2%	-5%	-40%	-2%	-7%
Cc1ccc(C(=O)N/N=C/c2cn(Cc3ccccc3)c3ccccc23)cn1	6.5µM*	?	21µM*	?	75%	?
O=C1CC(C(=O)N2CCc3c(Cl)cccc3C2)CN1Cc1cccnc1 (configuration not stated)	/	/	/	/	8%	/
COc1ccc2c3n(nc2c1)CCN=C3c1cc(Cl)c(N)c(Cl)c1	?	?	16µM*	/	?	/
COc1ccc(F)cc1-c1cc(NC=O)c2ncc(-c3cc(OC)c(OC)c(OC)c3)n2c1	/	2.3µM*	3.3µM*	/	-1%	/
Cc1cc(C(=O)OC(C)C(=O)Nc2nc(-c3ccccc3)cs2)c(C)o1 (configuration not stated)	-13%	-3%	-15%	34%	-20%	-5%
Cc1csc(CNC(=O)c2nccnc2N)n1	/	/	/	/	60%	/
O=C(N/N=C\c1c(O)ccc2ccccc12)c1ccc(Cn2cccn2)o1	?	5.8µM*	5.8µM*	2.5µM*	-28%	13µM*
O=C(CSCc1cccc(Cl)c1)N/N=C/c1ccc(OCC(=O)N2CCCCC2)cc1	-21%	16µM*	16µM*	42%	10%	11%
COc1ccccc1CNC(=O)[C@@H]1CNC[C@H]1COc1cccnc1	/	/	/	/	1%	/
Cc1cccc2c(=O)c(-c3ccc4c(c3)OCO4)c(NC(=O)c3ccccc3F)oc12	/	/	/	/	-6%	/
O=C(c1ccccc1-c1ncc(-c2ccccc2F)o1)N1CCCC1	/	/	/	/	-27%	/
CC1=C(C#N)C(NC(=O)CCC2CCCCC2)(C(F)(F)F)C(=O)N1 (configuration not stated)	/	/	/	/	25%	/
